In the library only some 3.4% were active in any assay of this set; here they are far more common.
KLK7 zymogen act = proKLK7 (human) activation, primary screen. P49862. purified proKLK7, EDANS-DABCYL substrate fluorescence; 100% is mature enzyme control, 0% vehicle. activation, % at 7 µM. 370,000 compounds, 0.9% hits. AID 652039;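 active = activation above the mean of all tested compounds plus 3 SD, computed per campaign excluding outliers beyond control limits, cut at about 13% in these data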
ADAM17 inh = inhibits human ADAM17; P78536; recombinant ADAM17, EDANS/DABCYL FRET peptide cleavage; inhibition, % at 6.95 µM; 370,000 compounds, 0.83% hits; AID 720648;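 active = inhibition above the mean of compounds lying between control limits plus 3 SD, set per campaign, cut at about 8.5% in these data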
PLCg1 inh = blocks human PLC-gamma1 enzyme activity; purified PLC-gamma1, fluorogenic substrate, fluorescence; inhibition, % at 12.2 µM; 370,000 compounds, 0.84% hits; in the data active = inhibition above about 9.5%
sPLA2-III inh = Blocks human group III sPLA2 activity. Q9NZ20. QFRET BODIPY PC-A2 liposome hydrolysis, fluorescence. inhibition, % at 12.2 µM. 370,000 compounds, 0.56% hits;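 active = inhibition above mean plus 3 SD of compounds lying within the high and low control bounds, cut at about 19% in these data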
Target sequence (Q9NZ20 whole entry, looked up): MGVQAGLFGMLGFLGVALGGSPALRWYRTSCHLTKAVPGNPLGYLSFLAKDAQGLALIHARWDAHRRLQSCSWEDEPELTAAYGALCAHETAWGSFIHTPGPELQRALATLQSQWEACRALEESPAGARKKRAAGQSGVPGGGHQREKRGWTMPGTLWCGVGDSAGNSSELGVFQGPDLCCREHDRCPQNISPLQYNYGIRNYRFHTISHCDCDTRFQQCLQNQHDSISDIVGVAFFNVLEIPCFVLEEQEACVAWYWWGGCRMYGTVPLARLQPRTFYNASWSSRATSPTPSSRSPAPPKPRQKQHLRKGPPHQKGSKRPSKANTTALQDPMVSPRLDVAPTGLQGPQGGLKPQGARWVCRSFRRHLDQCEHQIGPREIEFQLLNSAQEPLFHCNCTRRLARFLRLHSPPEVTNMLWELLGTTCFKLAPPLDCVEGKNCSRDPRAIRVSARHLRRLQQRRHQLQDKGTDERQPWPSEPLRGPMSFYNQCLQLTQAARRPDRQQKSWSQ
PLC-beta3 inh = blocks human PLC-beta3 enzyme activity; Q01970; Purified PLC-beta3, fluorogenic substrate, fluorescence; inhibition, % at 12.2 µM; 370,000 compounds, 0.18% hits; AID 720704; in the data active = inhibition above about 11%
ADAM10 inh = inhibits human ADAM10 | O14672 | recombinant ADAM10, EDANS/DABCYL FRET peptide cleavage, 3 h | inhibition, % at 7 µM | 370,000 compounds, 0.62% hits;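 active = inhibition above a per-campaign cutoff equal to the mean of compounds falling between control-based bounds plus 3 SD, cut at about 20% in these data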
proKLK7 act conf = confirmation of human kallikrein-7 zymogen activators | 3,200 compounds, 68% hits | shares compounds with KLK7 zymogen act | AID 686949 | activation, % at 7 µM | purified proKLK7, EDANS-DABCYL substrate fluorescence; scaled: vehicle 0, mature enzyme 100;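 active = activation, as change over the incubation, above the mean of all tested compounds plus 3 SD, cut at about 13% in these data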
EDANS-DABCYL int = optically interferes with EDANS-DABCYL signal, flagging KLK7 hits | 3,200 compounds, 80% hits | EDANS-DABCYL substrate fluorescence interference, no enzyme, 4 h; solvent 0%, active enzyme control 100% | activation, % at 7 µM | AID 686952 | shares compounds with KLK7 zymogen act;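 active = activation above the all-compound mean plus 3 SD, ignoring values outside control-based bounds, cut at about 4.8% in these data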;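 note: value is the 4 h activation minus the activation read at time zero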
K7 EDANS ctr = EDANS fluorescence interference in dose response, no enzyme | shares compounds with KLK7 zymogen act | EDANS-DABCYL peptide fluorescence interference | EC50, µM | 250 compounds, 20% hits;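 active = compounds that raise the fluorescence signal in this interference counterscreen, with EC50 at or below 10 µM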;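 note: intact quenched peptide substrate alone read at 355 nm excitation and 520 nm emission; signal is fluorescence gain from T0 to T4 after four hours at room temperature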
Large screens that a line does not name were inactive (follow-up assays come after a bar, where shown).

Cc1ccccc1S(=O)(=O)N1[C@@H](c2ccccc2)C(C(=O)O)=CC[C@H]1c1ccc(Cl)cc1	none
O=C(c1ccccc1)N(c1ccccc1)c1ccccc1O	none
COc1cccc(CNS(=O)(=O)c2c(C)[nH]c(C)c2C(=O)N2CCCC2)c1	none
CCOC(=O)C1CCN(c2ncnc3c2[nH]c2cccc(OC)c23)CC1	KLK7 zymogen act 19 | proKLK7 act conf 23 | EDANS-DABCYL int 14 | K7 EDANS ctr inactive
CCCCc1cc(=O)oc2c(CN(C)C)c(O)c(Cl)cc12	KLK7 zymogen act 66.9 | proKLK7 act conf 64.8 | EDANS-DABCYL int 85.9
O=C(Nc1ccccc1)C1C2CCCCC21 (stereo not drawn)	none
O=C(Cc1ccccc1)Nn1c(-c2ccccc2)nc2ccccc2c1=O	none
CCN(CC)Cc1c(O)ccc2c(=O)c(-c3ccccc3)coc12	KLK7 zymogen act 26 | proKLK7 act conf 23 | EDANS-DABCYL int 31
CC(=O)c1ccc(-c2cccs2)s1	KLK7 zymogen act 63.3 | proKLK7 act conf 63.3 | EDANS-DABCYL int 68.5
Cc1cccc(C)c1-n1cccc1/C=C1\SC(=S)N(c2cccc(C(=O)O)c2)C1=O	none
Nc1ccc(-c2nc3ccc(N)cc3s2)cc1	KLK7 zymogen act 61 | proKLK7 act conf 67 | EDANS-DABCYL int 70
O=c1cc(CN2CCN(c3ccccc3)CC2)nc2scc(-c3ccccc3)n12	none
Cc1cccn2c(=O)c3cc(C(=O)NCc4cccnc4)c(=N)n(C(C)C)c3nc12	KLK7 zymogen act 134 | proKLK7 act conf 51 | EDANS-DABCYL int 67
COc1ccc(S(=O)(=O)NCCc2cn3nc(C)c(C)nc3n2)cc1	KLK7 zymogen act 32 | proKLK7 act conf 71 | EDANS-DABCYL int 77
CC[C@]12c3[nH]c4cc(-c5ccco5)ccc4c3CCN1C(=O)[C@@H](CC(=O)NCCCOC)C[C@@H]2C(=O)N1CCN(C(=O)C2CC2)CC1	KLK7 zymogen act 88.8 | proKLK7 act conf 80.7 | EDANS-DABCYL int 94.3
COCCN1Cc2cc(C(=O)OC)c3c(c2C1=O)c1cc(OC)ccc1n3S(=O)(=O)c1ccc(F)cc1	none
CC(C)(C)NC(=O)N1CCC(CO)(Cc2ccccc2Cl)CC1	none
CC(=O)N1CCN(S(=O)(=O)c2ccc3c(c2)CC(=O)N3)CC1	none
C#CCN1CC(COc2ccccc2)Oc2cccc(Oc3ccc(SC)c(C)c3)c2S1(=O)=O (stereo not drawn)	none
O=c1oc2ccccc2cc1-c1ccc(O)cc1O	none
CC(C1CC1)N(Cc1ccccc1)C(=S)Nc1ccccc1Cl (stereo not drawn)	none
COc1cc2c(cc1OC)CN(Cc1cc(=O)n3cc(C)ccc3n1)CC2	KLK7 zymogen act 32.7 | proKLK7 act conf 28.9 | EDANS-DABCYL int 33.3
CCc1c(-c2ccc(F)cc2)ncn1CCc1ccccc1OC	none
COC(=O)C1=C(C)N(Cc2ccccc2C(F)(F)F)C(=NCc2ccc(C(F)(F)F)cc2)NC1c1ccc(Cl)cc1 (stereo not drawn)	none
Cc1cc(C)c(C#N)c(N2CCN(C(=O)C3COc4ccccc4O3)CC2)n1 (stereo not drawn)	none
C[C@@H]1CCN(C2CC2)S(=O)(=O)c2c(cccc2N2CCC[C@@H]2C)O1	none
CC1Cc2nc(SCC(=O)N3CCCCC3)n(C)c(=O)c2S1 (stereo not drawn)	none
CC(C)[C@H](NC(=O)OCc1ccccc1)C(=O)OCc1cc(=O)oc2cc(O)ccc12	KLK7 zymogen act 28 | proKLK7 act conf 62 | EDANS-DABCYL int 60
N#Cc1cc(C(=O)c2cc(F)ccc2O)cn(-c2nccs2)c1=O	KLK7 zymogen act 25 | proKLK7 act conf 42 | EDANS-DABCYL int 46
CCOC(=O)[C@]12CCC=C1N(Cc1cccc3ccccc13)C(=O)[C@H](CC(=O)NCc1cccc3ccccc13)C2	none
CCCC1(C)Nc2ccccc2-c2nc3ccccc3n21 (stereo not drawn)	KLK7 zymogen act 63 | proKLK7 act conf inactive | EDANS-DABCYL int 7.1
CCN(CC)CCN1C(=O)c2ccccc2NC1c1ccccc1F (stereo not drawn)	KLK7 zymogen act 73.6 | proKLK7 act conf 26.1 | EDANS-DABCYL int 37.6
Cc1c(C)c2cc(Cl)c(O)c(CN(C)C)c2oc1=O	KLK7 zymogen act 73.8 | proKLK7 act conf 62.6 | EDANS-DABCYL int 65.3
COc1ccccc1CCC(=O)Nc1ccc2c(c1)c(=O)n(C)n2C	KLK7 zymogen act 27 | proKLK7 act conf 16 | EDANS-DABCYL int 17
CC(=O)O[C@H]1[C@H](OC(C)=O)C[C@]2(OC(C)=O)C[C@H]1OC2=O	none (no result: KLK7 zymogen act)
O=C(Nc1ccc(F)cc1)c1sc2cc(C(F)(F)F)cnc2c1-c1cccs1	none
CN[C@H]1C[C@H]2c3[nH]c4cccc(-c5cccc(C)c5)c4c3CCN2C(=O)[C@H]1[C@H](C)O	none
O=C(CCc1nc(-c2ccc(Cl)cc2)no1)NC1CCCCC1	none
CC(=O)Oc1ccc2ccc(=O)oc2c1	KLK7 zymogen act 357 | proKLK7 act conf 602 | EDANS-DABCYL int 609
CCN(CC)CCN1C(=O)c2ccccc2NC1c1ccc(C)cc1 (stereo not drawn)	KLK7 zymogen act 74.6 | proKLK7 act conf 28.8 | EDANS-DABCYL int 37.1
CCCC(=O)Nc1c(-c2ccc(OC)cc2)c(=O)c2ccccc2n1C	KLK7 zymogen act 17.1 | proKLK7 act conf 19.8 | EDANS-DABCYL int 16.6 | K7 EDANS ctr inactive
CC1C/C(=N\Nc2ccc(S(N)(=O)=O)cc2[N+](=O)[O-])CC(C)(C)C1 (stereo not drawn)	none
CCOC(=O)C1=CCN(S(=O)(=O)c2ccc(Br)cc2)C1c1ccc(F)cc1 (stereo not drawn)	none
CCOC(=O)c1cc2ccc(OC(=O)c3ccco3)cc2oc1=O	KLK7 zymogen act 100.6 | proKLK7 act conf 667.9 | EDANS-DABCYL int 658.7
COc1ccc(C(=O)COC(=O)CNC(=O)c2ccc(OC)cc2)cc1	none
COCCCNC(=O)c1nnn2c1nc(N)c1cc(Cl)ccc12	KLK7 zymogen act 14.7 | proKLK7 act conf 40.2 | EDANS-DABCYL int 39.8
COc1cc(C)cc2oc(=O)c(CC(=O)N3CCN(C(=O)C4COc5ccccc5O4)CC3)c(C)c12 (stereo not drawn)	none
Nc1cccc(-c2nc3ccc(N)cc3s2)c1	KLK7 zymogen act 82 | proKLK7 act conf 57 | EDANS-DABCYL int 75
Oc1ccc(C=Nc2ccccc2-c2nc3ccccc3[nH]2)c(O)c1	KLK7 zymogen act 38 | proKLK7 act conf inactive | EDANS-DABCYL int inactive
Nc1[nH]nc2nc(N3CCCC3)nc(-c3ccccc3)c12	none
CCC(C)NC(=O)CSc1nnc(-c2ccc(OC)c(OC)c2)c(-c2ccc(OC)c(OC)c2)n1 (stereo not drawn)	none
